Measured values reported in the supplement of paper PMC11732987, “Enantioselective OTUD7B fragment discovery through chemoproteomics screening and high-throughput optimisation” (Communications Chemistry, 2025).

How the values were obtained:
Assay in all cases: log2 ratio of Biotin-Ahx-Ub-VS probe labelling (fragment/DMSO); higher = less target engagement (more negative = stronger competition), active = hit call of the paper (q ≤ 0.05, log2 ratio ≤ -1)
Details in all cases: compound concentration: 200 uM; treatment time: 3 h
[1] = biological target: USP34 (UniProt Q70CQ2)
Chain of USP34 (Q70CQ2 whole entry, the tested form may be a part): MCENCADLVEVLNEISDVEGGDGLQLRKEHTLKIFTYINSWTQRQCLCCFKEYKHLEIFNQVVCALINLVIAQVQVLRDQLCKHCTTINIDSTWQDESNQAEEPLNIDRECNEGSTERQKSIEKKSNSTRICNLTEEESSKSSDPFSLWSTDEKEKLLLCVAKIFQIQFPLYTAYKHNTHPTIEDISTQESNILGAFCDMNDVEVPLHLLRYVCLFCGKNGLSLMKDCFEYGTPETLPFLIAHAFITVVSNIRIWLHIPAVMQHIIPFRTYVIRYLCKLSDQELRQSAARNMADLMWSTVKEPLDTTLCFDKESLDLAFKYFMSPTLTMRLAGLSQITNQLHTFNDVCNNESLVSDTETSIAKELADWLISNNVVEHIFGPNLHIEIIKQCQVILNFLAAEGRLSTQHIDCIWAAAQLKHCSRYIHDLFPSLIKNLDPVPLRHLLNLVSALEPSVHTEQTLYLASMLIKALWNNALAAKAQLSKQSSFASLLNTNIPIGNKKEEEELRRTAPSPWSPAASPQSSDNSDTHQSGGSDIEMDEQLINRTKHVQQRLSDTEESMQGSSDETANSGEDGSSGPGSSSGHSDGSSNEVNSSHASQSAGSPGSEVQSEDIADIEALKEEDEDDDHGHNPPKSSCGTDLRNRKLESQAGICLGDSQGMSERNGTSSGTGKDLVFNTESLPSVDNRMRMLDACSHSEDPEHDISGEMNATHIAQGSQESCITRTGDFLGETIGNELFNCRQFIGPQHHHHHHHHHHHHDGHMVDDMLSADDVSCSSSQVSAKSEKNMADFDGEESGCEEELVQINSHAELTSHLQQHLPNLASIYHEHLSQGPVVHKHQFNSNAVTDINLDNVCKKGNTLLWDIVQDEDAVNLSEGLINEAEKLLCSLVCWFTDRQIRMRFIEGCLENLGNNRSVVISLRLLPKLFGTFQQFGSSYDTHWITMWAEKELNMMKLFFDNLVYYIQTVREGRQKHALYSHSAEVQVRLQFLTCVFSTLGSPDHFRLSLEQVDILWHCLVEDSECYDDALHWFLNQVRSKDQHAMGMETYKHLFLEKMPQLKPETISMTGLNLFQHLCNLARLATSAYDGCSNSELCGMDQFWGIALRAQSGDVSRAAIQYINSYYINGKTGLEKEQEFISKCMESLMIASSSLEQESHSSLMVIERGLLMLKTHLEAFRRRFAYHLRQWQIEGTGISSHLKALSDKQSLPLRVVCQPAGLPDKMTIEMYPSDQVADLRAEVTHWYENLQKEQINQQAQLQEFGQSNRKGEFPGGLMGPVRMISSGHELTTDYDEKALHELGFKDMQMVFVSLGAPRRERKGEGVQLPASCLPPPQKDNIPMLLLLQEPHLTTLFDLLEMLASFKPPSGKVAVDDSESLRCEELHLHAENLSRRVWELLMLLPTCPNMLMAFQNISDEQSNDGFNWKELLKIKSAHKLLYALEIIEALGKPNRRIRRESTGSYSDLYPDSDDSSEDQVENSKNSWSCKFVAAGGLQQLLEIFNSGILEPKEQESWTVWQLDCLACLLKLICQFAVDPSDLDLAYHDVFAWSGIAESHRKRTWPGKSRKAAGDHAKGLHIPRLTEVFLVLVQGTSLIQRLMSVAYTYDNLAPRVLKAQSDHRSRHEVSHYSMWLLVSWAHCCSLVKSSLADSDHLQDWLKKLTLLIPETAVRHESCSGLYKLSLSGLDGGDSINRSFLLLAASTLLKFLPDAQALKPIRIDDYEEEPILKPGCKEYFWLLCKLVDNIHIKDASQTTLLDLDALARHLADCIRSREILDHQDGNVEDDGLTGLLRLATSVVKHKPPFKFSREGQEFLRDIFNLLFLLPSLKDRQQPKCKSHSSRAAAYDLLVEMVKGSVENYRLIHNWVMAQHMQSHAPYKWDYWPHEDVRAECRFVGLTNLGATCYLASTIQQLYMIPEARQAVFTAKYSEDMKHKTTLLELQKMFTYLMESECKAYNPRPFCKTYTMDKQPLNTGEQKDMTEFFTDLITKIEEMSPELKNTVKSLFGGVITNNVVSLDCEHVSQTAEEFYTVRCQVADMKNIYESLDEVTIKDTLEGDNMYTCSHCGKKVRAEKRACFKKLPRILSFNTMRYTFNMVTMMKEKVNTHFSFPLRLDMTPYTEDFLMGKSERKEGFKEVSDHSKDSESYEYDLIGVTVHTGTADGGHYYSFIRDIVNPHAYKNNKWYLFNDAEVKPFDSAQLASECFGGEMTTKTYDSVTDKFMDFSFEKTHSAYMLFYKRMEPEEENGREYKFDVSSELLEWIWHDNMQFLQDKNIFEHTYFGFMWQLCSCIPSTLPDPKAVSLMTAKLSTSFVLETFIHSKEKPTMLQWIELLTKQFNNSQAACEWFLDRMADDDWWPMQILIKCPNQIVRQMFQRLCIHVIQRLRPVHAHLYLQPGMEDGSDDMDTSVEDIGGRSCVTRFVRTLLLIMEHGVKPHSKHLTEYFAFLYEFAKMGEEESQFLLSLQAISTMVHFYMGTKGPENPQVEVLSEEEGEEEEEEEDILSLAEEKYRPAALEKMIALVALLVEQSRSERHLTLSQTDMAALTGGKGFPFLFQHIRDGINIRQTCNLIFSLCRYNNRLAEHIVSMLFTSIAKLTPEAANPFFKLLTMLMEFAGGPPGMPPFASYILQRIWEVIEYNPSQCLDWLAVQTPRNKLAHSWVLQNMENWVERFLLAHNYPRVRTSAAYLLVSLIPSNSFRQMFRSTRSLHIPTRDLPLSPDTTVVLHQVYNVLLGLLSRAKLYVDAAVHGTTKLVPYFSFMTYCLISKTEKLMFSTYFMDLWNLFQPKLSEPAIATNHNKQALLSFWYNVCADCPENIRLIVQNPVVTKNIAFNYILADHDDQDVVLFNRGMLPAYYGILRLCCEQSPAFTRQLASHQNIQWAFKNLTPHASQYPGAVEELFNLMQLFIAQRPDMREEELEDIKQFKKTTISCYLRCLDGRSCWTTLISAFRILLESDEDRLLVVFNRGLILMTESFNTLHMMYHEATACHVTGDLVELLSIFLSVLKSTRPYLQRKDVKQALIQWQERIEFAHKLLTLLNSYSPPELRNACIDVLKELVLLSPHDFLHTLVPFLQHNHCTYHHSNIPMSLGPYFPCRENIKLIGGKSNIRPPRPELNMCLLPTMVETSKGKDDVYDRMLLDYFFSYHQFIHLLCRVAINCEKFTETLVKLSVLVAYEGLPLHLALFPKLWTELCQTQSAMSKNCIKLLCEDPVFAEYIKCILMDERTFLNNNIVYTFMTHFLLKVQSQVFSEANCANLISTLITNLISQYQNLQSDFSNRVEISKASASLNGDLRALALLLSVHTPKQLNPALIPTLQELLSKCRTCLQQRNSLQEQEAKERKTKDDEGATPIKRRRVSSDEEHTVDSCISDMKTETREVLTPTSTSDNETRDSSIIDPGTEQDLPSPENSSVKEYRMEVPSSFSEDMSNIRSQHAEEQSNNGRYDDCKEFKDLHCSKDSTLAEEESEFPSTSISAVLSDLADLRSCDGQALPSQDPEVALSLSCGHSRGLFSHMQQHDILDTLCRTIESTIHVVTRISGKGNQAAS
In short: (§1)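 The table lists average log2 ratios of fragment over vehicle, from an unpaired t-test on global-median-normalised Spectronaut label-free quantities. Proteins with ≥2 unique peptides were used. Samples were HEK293T lysate (495 µg) treated in triplicate with fragment at 200 µM or vehicle for 3 h, then with Biotin-Ahx-Ub-VS (0.5 µM final) for 1 h, with labelled DUBs NeutrAvidin-enriched and run by diaPASEF LC-MS/MS.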

[2] = biological target: T1, USP36 (UniProt Q9P275)
T1 sequence (whole entry): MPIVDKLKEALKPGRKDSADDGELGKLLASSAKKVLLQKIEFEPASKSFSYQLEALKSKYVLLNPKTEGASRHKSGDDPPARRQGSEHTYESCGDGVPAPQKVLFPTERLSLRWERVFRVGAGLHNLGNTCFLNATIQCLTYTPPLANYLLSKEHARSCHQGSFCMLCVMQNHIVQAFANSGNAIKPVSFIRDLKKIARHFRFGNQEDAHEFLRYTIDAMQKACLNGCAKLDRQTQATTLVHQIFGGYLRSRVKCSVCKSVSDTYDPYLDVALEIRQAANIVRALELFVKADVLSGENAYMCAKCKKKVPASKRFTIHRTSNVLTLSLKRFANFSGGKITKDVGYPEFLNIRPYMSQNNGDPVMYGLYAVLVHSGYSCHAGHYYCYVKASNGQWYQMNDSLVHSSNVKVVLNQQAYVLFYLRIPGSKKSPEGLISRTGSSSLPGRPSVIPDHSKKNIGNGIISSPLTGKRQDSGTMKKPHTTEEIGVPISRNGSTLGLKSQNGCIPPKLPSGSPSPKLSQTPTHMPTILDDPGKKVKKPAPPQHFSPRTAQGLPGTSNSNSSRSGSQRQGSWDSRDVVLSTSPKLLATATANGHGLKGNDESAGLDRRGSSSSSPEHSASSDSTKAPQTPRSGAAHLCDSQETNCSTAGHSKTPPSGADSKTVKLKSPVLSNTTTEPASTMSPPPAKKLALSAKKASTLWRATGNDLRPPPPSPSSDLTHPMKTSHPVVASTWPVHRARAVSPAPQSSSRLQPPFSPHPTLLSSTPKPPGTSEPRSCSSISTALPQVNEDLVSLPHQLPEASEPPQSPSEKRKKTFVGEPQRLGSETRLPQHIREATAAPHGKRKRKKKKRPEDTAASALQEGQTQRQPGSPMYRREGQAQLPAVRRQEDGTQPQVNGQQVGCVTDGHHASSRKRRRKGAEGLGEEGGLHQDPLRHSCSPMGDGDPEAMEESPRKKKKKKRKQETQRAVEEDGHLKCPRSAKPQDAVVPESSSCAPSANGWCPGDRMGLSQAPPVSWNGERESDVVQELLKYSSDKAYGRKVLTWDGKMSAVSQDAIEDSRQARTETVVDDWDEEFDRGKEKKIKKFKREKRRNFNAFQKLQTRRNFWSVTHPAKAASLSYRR
In short: as §1

[3] = biological target: T2, USP38 (UniProt Q8NB14)
T2 sequence (whole entry): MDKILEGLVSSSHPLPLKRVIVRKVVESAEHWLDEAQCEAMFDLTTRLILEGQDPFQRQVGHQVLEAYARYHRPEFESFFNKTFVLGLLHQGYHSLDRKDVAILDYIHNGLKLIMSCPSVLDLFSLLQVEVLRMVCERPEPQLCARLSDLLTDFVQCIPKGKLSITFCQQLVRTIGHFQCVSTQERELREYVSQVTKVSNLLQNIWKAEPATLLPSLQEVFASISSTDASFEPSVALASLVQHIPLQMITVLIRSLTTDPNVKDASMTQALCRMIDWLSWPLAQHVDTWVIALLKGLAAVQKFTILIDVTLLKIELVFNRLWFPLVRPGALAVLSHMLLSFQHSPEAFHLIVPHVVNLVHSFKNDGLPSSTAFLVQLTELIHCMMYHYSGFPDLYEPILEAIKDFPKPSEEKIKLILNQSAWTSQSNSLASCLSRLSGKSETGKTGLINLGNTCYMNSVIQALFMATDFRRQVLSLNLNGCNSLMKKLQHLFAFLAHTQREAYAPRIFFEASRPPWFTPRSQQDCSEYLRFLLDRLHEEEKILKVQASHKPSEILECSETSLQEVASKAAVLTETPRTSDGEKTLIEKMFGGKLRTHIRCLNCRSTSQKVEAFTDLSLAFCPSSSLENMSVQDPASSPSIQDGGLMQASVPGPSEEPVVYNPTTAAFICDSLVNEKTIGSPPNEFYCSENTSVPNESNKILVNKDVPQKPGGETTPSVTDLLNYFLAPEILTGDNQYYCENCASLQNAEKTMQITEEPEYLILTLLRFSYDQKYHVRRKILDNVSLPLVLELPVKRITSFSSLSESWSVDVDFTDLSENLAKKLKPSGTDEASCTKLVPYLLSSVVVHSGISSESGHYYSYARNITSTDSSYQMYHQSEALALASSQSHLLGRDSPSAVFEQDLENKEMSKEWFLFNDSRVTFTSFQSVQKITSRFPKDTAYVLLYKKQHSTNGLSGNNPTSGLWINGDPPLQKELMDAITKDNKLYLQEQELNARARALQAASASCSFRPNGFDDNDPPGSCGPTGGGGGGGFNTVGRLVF
In short: as §1

[4] = biological target: T3, USP39 (UniProt Q53GS9)
T3 sequence (whole entry): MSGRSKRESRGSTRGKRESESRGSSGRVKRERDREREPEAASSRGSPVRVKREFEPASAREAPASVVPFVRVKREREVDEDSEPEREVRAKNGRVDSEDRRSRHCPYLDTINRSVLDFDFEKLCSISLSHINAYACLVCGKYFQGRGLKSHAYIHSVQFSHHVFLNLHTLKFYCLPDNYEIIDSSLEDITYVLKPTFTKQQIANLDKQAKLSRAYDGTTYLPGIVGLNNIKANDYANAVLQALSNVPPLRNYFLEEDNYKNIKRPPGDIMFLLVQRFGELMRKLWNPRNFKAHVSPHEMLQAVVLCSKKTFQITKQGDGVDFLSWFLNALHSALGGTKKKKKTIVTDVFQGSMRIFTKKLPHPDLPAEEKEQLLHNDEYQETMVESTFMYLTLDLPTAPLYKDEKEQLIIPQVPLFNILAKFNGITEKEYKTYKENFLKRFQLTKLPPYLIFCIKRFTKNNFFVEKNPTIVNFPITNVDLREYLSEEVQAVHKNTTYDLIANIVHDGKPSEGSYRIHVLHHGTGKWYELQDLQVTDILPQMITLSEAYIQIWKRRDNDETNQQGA
In short: as §1

[5] = biological target: T4, USP4 (UniProt Q13107)
T4 sequence (whole entry): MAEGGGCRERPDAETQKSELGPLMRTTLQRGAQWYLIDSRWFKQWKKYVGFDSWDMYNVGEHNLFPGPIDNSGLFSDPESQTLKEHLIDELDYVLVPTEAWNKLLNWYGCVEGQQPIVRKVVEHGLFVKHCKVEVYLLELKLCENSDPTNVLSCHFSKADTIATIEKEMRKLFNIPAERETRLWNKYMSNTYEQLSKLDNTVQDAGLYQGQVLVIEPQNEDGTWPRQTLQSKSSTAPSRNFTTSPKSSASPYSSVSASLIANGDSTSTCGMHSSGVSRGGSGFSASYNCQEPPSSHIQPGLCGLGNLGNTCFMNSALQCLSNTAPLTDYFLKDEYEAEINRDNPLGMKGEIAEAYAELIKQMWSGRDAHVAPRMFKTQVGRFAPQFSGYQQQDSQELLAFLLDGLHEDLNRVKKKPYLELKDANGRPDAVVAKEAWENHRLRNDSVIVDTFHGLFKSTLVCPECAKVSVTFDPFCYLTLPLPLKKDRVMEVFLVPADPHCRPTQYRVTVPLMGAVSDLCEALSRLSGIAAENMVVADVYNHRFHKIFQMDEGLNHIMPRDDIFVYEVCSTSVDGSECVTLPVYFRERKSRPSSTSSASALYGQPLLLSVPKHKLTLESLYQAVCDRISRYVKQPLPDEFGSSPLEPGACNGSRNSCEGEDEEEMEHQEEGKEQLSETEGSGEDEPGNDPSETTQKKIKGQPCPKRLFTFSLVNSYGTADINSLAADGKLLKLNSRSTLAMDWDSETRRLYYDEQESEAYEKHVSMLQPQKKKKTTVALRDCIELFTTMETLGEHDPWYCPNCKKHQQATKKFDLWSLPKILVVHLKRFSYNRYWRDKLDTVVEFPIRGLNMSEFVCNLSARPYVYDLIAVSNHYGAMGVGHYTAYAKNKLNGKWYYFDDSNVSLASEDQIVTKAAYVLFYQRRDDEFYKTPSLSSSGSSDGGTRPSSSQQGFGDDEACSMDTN
In short: as §1

Measured: log2 ratio of Biotin-Ahx-Ub-VS probe labelling

CCc1c[nH]c(CNC(=O)CCl)n1.Cl
inactive: [1] -0.213 | [2] -0.245 | [3] -0.15 | [4] 0.178 | [5] -0.159
